VACV Venus inh = inhibitors of vaccinia virus (Venus reporter); Vaccinia virus Venus reporter expression, fluorescence; Potency, µM (top dose mostly 36.5 µM), hits mostly inhibitors; 330,000 compounds, 0.46% hits; AID 720580; calls by dose curve; tested in A549 cells; further: nearly all actives have a fitted effect of over 30% in size
VACV mCherry inh = vaccinia inhibition (mCherry reporter); Vaccinia virus mCherry reporter infection, fluorescence; 310,000 compounds, 0.63% hits; AID 720579; Potency, µM (titrated, usually from 36.5 µM), most hits filed as inhibitors; calls by dose curve; tested in A549 cells; further: nearly all actives have a fitted effect of over 35% in size
Giardia FBPA inh-1 = inhibitors of Giardia lamblia fructose-1,6-bisphosphate aldolase | Potency, µM (titrated, usually from 59.6 µM), actives largely listed as inhibitors | A8B2U2 | 290,000 compounds, 0.71% hits | purified Giardia FBPA | AID 2451; further: nearly all actives have a fitted effect of over 55% in size
Target sequence (A8B2U2 whole entry, looked up): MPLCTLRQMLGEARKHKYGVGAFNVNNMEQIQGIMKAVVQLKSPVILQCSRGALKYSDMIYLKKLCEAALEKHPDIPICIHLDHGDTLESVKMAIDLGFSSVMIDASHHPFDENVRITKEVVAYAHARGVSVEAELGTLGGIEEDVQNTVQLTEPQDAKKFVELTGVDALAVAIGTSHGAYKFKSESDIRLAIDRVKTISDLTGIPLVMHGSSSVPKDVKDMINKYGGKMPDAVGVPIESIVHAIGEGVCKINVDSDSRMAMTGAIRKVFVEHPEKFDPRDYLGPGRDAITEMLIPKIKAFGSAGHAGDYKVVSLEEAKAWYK
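40 nM FBPA preincubated 10 min at RT with compound (up to 57.5 uM final), then substrate plus GAPDH/TPI/NAD/arsenate coupling and diaphorase/resazurin added. Fluorescence read after 20 min at RT, 525/598 nm.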
FMDV inh = blocks foot and mouth disease virus. FMDV antiviral cell-based qHTS. Potency, µM (series often up to 57.9 µM), usual class: inhibitors. 410,000 compounds, 1.2% hits; calls by dose curve; tested in HEK293T cells; further: read-out not given here; nearly all actives have a fitted effect of over 45% in size
Giardia growth = blocks growth of Giardia lamblia trophozoites; shares compounds with Giardia FBPA inh-1; Giardia lamblia trophozoite growth inhibition; Potency, µM (series often up to 57.5 µM), hits mostly inhibitors; 1,500 compounds, 5% hits;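 further: trophozoites exposed to compound for 48 h at 37 °C; nearly all actives have a fitted effect of over 70% in size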
Mammalian tox = mammalian cytotoxicity of Giardia aldolase inhibitor hits; shares compounds with Giardia FBPA inh-1; mammalian cell viability counter-screen, qHTS; Potency, µM (doses to about 57.5 µM), hits mostly inhibitors; 1,500 compounds, 4% hits; AID 2786;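 further: Chinese hamster ovary cells used as mammalian cytotoxicity surrogate; viability measured as cellular ATP by luminescence; compound exposure lasted 48 h before reading; nearly all actives have a fitted effect of over 60% in size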
Giardia FBPA inh-2 = confirmation of Giardia fructose-bisphosphate aldolase inhibitors; shares compounds with Giardia FBPA inh-1; purified Giardia aldolase enzyme activity, qHTS; Potency, µM (doses to about 57.5 µM), usual class: inhibitors; 1,500 compounds, 5% hits; further: nearly all actives have a fitted effect of over 45% in size
Rabbit FBPA inh = blocks rabbit muscle aldolase in Giardia aldolase selectivity test. shares compounds with Giardia FBPA inh-1. Rabbit muscle FBPA enzyme inhibition, selectivity counter-screen. Potency, µM (top dose mostly 57.5 µM), hits mostly inhibitors. 1,500 compounds, 4% hits. AID 2794; further: nearly all actives have a fitted effect of over 60% in size
Target sequence (P00883 whole entry, looked up): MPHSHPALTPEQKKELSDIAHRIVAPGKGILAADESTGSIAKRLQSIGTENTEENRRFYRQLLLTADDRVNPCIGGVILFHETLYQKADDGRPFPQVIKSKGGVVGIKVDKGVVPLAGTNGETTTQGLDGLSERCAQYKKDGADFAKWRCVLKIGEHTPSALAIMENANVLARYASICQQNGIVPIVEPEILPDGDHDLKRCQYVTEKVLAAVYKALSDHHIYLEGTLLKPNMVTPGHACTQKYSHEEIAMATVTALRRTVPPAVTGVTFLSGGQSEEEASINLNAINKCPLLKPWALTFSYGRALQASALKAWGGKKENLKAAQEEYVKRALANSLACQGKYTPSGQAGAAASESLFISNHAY
GAPDH counter = counter-screen for Giardia aldolase inhibitors: GAPDH coupling enzyme. shares compounds with Giardia FBPA inh-1. GAPDH coupling enzyme counterscreen, biochemical, qHTS. Potency, µM (highest dose often 57.5 µM), most hits filed as inhibitors. 1,500 compounds, 6% hits. AID 2795; further: nearly all actives have a fitted effect of over 55% in size
Hits are given with their value; . = inactive; ? = inconclusive; / = not tested or not shown; [ ] = dose if it differs, or a comment. Only some compounds are listed: those with a hit (about 2.2% of all), similar ones and a draw of the others. Unless noted, the call rests on the fitted dose curve; in most records, active means well fitted curve in the direction sought with a large enough effect; inconclusive means small, poorly fitted or top-dose-only effect, or another doubt; inactive means no such curve, though single readings can be large; an effect the other way counts as inactive or inconclusive.

SMILES | VACV Venus inh | VACV mCherry inh | Giardia FBPA inh-1 | FMDV inh | Giardia growth | Mammalian tox | Giardia FBPA inh-2 | Rabbit FBPA inh | GAPDH counter
COC(=O)c1c(OCc2cccnc2)cc(=O)n2c1CCN(C(=O)c1ccc(OC)c(F)c1)CC2 | . | . | / | . | / | / | / | / | /
O=C(CSc1cccc[n+]1[O-])Nc1ccccc1Oc1ccccc1 | . | . | 6.29µM | ? | . | 20µM | . | . | .
Cc1ccc2[nH]c3c(=O)n(CC(=O)N(CCN(C)C)Cc4ccccc4)ncc3c2c1 | . | . | / | . | / | / | / | / | /
CN1CCN(Cc2nc(N)nc(Nc3ccc4c(c3)OCCO4)n2)CC1 | / | / | . | . | / | / | / | / | /
C[n+]1ccc(C(c2c[nH]c3ccccc23)c2cc[n+](C)c3ccccc23)c2ccccc21 | . | . | / | / | / | / | / | / | /
CC1(C(=O)NC(=S)N(CCC#N)Cc2cccnc2)CC1(Cl)Cl (configuration not stated) | / | / | 18µM | / | .[10.4 µM] | . | . | . | .
CCC1CCC2(CC1)NNC(=S)NN2 | . | . | 13µM | . | .[10.4 µM] | . | . | . | .
O=C(/C=C/c1ccc([N+](=O)[O-])cc1)c1cccs1 | . | . | . | . | / | / | / | / | /
COc1cccc2sc(Nc3nnc(-c4ccc(F)cc4)o3)nc12 | ? | ? | 15.8µM | . | . | . | . | . | .
CCOC(=O)c1c(NC(=O)CC)sc2c1CCN(Cc1ccccc1)C2 | . | ? | 11µM | . | ? | . | . | . | .
CC(=O)c1cc2ccccc2c2ccccc12 | . | . | / | / | / | / | / | / | /
COc1ccc(N2C(=O)[C@@H]3C[C@H]2CN3Cc2cccn2-c2ccccn2)cc1Cl | . | . | / | . | / | / | / | / | /
CNc1nc(N2CCCN(C)CC2)nc2cc(OC)c(OC)cc12 | . | . | / | / | / | / | / | / | /
C=CCC(NCc1ccccc1)c1ccc(OC)cc1 (configuration not stated) | . | . | 14µM | . | . | . | . | . | .
Cc1ccc(NC(=S)c2ccncc2)c(C)c1 | / | / | 15.8µM | . | . | . | . | . | .
COc1ccc(-c2cc(C3C4C=CCC(C)C4C(=O)N3Cc3ccccc3)ccc2F)cc1OC (configuration not stated) | / | / | . | / | / | / | / | / | /
Cc1ccc2sc(N3CCN(C(=O)CCS(=O)(=O)c4ccc(F)cc4)CC3)nc2c1C | ? | . | / | ? | / | / | / | / | /
O=C(N/N=C/c1ccccn1)c1cccs1 | / | / | 12.6µM | . | . | . | . | . | .
CCOC(=O)C1CCCN(C/C=C/c2ccccc2)C1 (configuration not stated) | . | . | 15.8µM | . | . | . | . | . | .
O=C(C=Cc1ccccc1)c1c[nH]c2ccccc2c1=O | . | ? | / | . | / | / | / | / | /
CCOc1ccc(CNC(=O)c2cnc3sc(N4CCOCC4)nn3c2=O)cc1OC | . | . | / | . | / | / | / | / | /
COc1ccc(-c2noc(-c3ccc4c(c3)OCO4)n2)cc1 | . | . | . | . | / | / | / | / | /
CN(C)CCCNCC(=O)c1c(-c2ccccc2)n(C)c2ccccc12 | ? | . | 14µM | . | . | . | . | . | .
COc1ccc(CN(C)CC(=O)Nc2sc3c(c2C#N)CCC3)c(OC)c1 | . | . | 18µM | ? | .[10.4 µM] | . | . | . | .
C=CC1=C(C)C2=CC3=NC(=C(CC(=O)[O-])C4=NC(=C(C)C4=C([O-])[O-])C=c4[n-]c(c(C)c4CC)=CC1=N2)C(CCC(=O)[O-])C3C.[Cu+2].[Na+].[Na+].[Na+] (configuration not stated) | . | . | / | ? | / | / | / | / | /
SMILES | VACV Venus inh | VACV mCherry inh | Giardia FBPA inh-1 | FMDV inh | Giardia growth | Mammalian tox | Giardia FBPA inh-2 | Rabbit FBPA inh | GAPDH counter
COC(=O)c1ccc(C(=O)OC)c(NC(=O)CSc2cccc[n+]2[O-])c1 | / | / | 11.2µM | ? | . | ? | . | . | .
C=CCNC(=S)NNc1nc2sc3c(c2c(=O)[nH]1)CC(C)(C)OC3 | . | ? | 1.3µM | . | ? | . | . | . | .
O=C(N/N=C/c1ccccn1)c1ccncc1 | . | . | . | . | / | / | / | / | /
Cc1c(C=O)ccc(N(C)C)c1C | . | . | / | / | / | / | / | / | /
O=C(NCCc1ccccn1)C1CC12CCN(C(=O)c1cccc(C(F)(F)F)c1)CC2 (configuration not stated) | . | . | / | . | / | / | / | / | /
CNc1nc(-c2ccccc2)[n+](-c2ccc(C)cc2)s1 | . | . | 13µM | . | ? | . | ? | 10µM | .
Cc1ccc(S(=O)(=O)N2CCN(CCc3ccccc3)CC2)c(C)c1 | ? | ? | 20µM | ? | . | . | . | . | .
Cc1ccc(C)c(N2CCN(C(=O)COc3cc(=O)n(C)c4ccccc34)CC2)c1 | / | / | . | ? | / | / | / | / | /
COc1ccccc1N1CCN(Cc2ccc(OC)c(OC)c2OC)CC1 | / | / | . | . | / | / | / | / | /
O=C(NCc1ccccn1)c1cc(-c2ccccc2Cl)nc2ccccc12 | . | . | . | . | / | / | / | / | /
O=C(NNC(=S)Nc1ccc(Cl)c(Cl)c1)c1ccccn1 | ? | ? | 14.1µM | . | .[10.4 µM] | ? | . | . | .
O=C(N/N=C\c1ccccn1)c1ccccc1O | . | ? | 15.8µM | . | . | ? | . | . | .
C=CCSC1=N/C(=C\C=C\c2ccco2)C(=O)S1 | . | / | 6.3µM | . | . | . | . | . | .
Cn1c(SCC(=O)c2ccccc2)nnc1-c1cnccn1 | / | / | 20µM | . | . | . | . | . | .
Cc1ccc2cc(CNCc3cccc4ccccc34)c(N3CCC(O)CC3)nc2c1 | . | . | / | . | / | / | / | / | /
Oc1ccccc1N=Cc1c(O)ccc2ccccc12 | . | . | ? | . | . | . | 0.33µM | ? | .
COc1cccc(/C=N/n2c(-c3cc(C)[nH]n3)n[nH]c2=S)c1O | . | . | 5.61µM | . | ? | . | . | ? | .
COC(=O)c1cc(CNC(=O)c2cccc(F)c2)cc(NC(=O)c2ccccc2OC)c1 | . | . | / | . | / | / | / | / | /
O=c1[nH]c(CSc2cccc[n+]2[O-])nc2ccccc12 | / | / | 14.1µM | . | .[10.4 µM] | . | . | . | .
COc1ccc(CN2CCN(CCCCOc3ccc(Cl)cc3)CC2)c(OC)c1OC | . | . | 17.7µM | . | . | . | . | . | .
Cc1ccc(NS(=O)(=O)c2cc(-c3cc(C)no3)ccc2C(C)C)nc1 | / | / | 20µM | . | . | . | ? | ? | ?
Oc1ccc(/C=N/N=C(c2ccccc2)c2ccccc2)c(O)c1O | . | ? | 5.6µM | . | .[10.4 µM] | . | 10µM | ? | ?
COc1cc(C(=O)N/N=C/c2ccccn2)cc(OC)c1OC | . | . | ? | . | / | / | / | / | /
C=C1C=C(C)n2ncc(C(=O)Nc3ccccc3C(=O)OC)c2N1 | . | . | / | / | / | / | / | / | /
C=C[C@@H]1c2cc(C)ccc2N(S(=O)(=O)c2ccc(C)cc2)[C@H](c2ccc(C(C)(F)F)cc2)C1(C#N)C#N | . | . | / | / | / | / | / | / | /
COc1cc(/C=c2\[nH]c(=O)/c(=C/c3cc(OC)c(OC)c(OC)c3)[nH]c2=O)cc(OC)c1OC | . | . | / | / | / | / | / | / | /
CC(=C\c1ccccc1)/C=C1/SC(=S)N(CCCC(=O)O)C1=O | . | . | . | ? | / | / | / | / | /
Cc1nc(NCc2ccc3nsnc3c2)sc1-c1ccn(C)n1 | . | . | / | . | / | / | / | / | /
